{"source": "PubChem BioAssay (EPA / NIEHS)", "note": "Where “and” joins values, the source holds several entries; their conditions need not be identical. Identical values can stand only once. Where a structure was tested more than once in an assay, its records may differ in their call. Calls of active or inactive are those of the source. How the source made its calls: active means hit-call score of the fitted dose curve at least 0.9, where 1 is the maximum; inactive means score below 0.9.", "data": [{"read-out": "Matrix Metallopeptidase 1 (MMP1), MMP1 (gene 4312)", "assay": "BSK_BF4T_MMP1: BioMAP Diversity Plus: BF4T Assay for Matrix Metallopeptidase 1 (MMP1) Biomarker Activity (AID 2284270)", "conditions": "primary human bronchial epithelial cells with fibroblasts", "description": "BSK_BF4T is a cell-based, multiplexed-readout assay that uses bronchial epithelial cells and dermal fibroblasts, a human vascular primary cell, with measurements taken at 24 hours after chemical dosing in a microplate: 96-well plate.BSK_BF4T_MMP1 is an assay component measured in the BSK_BF4T assay. It measures MMP-1 antibody related to regulation of gene expression using ELISA technology.Data from the assay component BSK_BF4T_MMP1 was analyzed at the endpoint, BSK_BF4T_MMP1, in the positive analysis fitting direction relative to DMSO as the negative control and baseline of activity. Using a type of binding reporter, gain or loss-of-signal activity can be used to understand protein changes. To generalize the intended target to other relatable targets, this assay endpoint is annotated to the 'protease' intended target family, where the subfamily is 'matrix metalloproteinase'.\nThe levels of cell surface (or secreted, indicated by the prefix \"s\") biomarker endpoints were measured by ELISA. Overt cytotoxicity to cells in confluent adherent cultures (all systems other than the BT system) was assessed by measuring total protein levels using sulforhodamine B (SRB) staining in parallel cultures at the time of biomarker measurements, indicated as SRB endpoints. For proliferation assays for adherent cell types, individual cell types are cultured at sub-confluence and relative cell numbers quantified by SRB staining at time points optimized for each system (48 h: 3C and CASM3C systems; 72 h: BT and HDF3CGF systems; 96 h: SAg system). SRB was performed by staining cells with 0.1% SRB after fixation with 10% TCA and reading wells at 560 nm.Viability and proliferation of PBMC (T cells) was quantified by Alamar Blue reduction for the SAg and BT systems. For PBMC viability (referred to as PBMC Cytotoxicity within the assay endpoint names), cells were plated (75,000/well in a 96-well plate) and then chemical samples added for 1 h before addition of activators, SEB and TSST-1 (20 ng/mL final concentration each). Cells were incubated for 90 h. Then, Alamar Blue (20 uL/well) (Invitrogen, Cat DAL1100) was added for 6 h, and the plates were read with a fluorescence microplate reader at 546/580 nm (excitation/emission). For PBMC proliferation, cells were plated and activated as above but incubated for only 16 h prior to addition of Alamar Blue. Plates were read after 6 h.", "values": [{"smiles": "O=C(O)C=C(C(F)(F)F)C(F)(F)F", "outcome": "inactive"}, {"smiles": "CCO[Si](CCC(F)(F)C(F)(F)C(F)(F)C(F)(F)C(F)(F)C(F)(F)F)(OCC)OCC", "outcome": "inactive"}, {"smiles": "O=S(=O)(O)C(F)(F)C(F)(F)C(F)(F)C(F)(F)C(F)(F)C(F)(F)C(F)(F)F", "outcome": "inactive"}, {"smiles": "C=CC(F)(F)C(F)(F)C(F)(F)C(F)(F)C(F)(F)C(F)(F)C(F)(F)C(F)(F)C=C", "outcome": "inactive"}, {"smiles": "O=P(O)(O)OCCC(F)(F)C(F)(F)C(F)(F)C(F)(F)C(F)(F)C(F)(F)F", "outcome": "inactive"}, {"smiles": "O=S(=O)(OCCOC(F)(F)F)C(F)(F)F", "outcome": "inactive"}, {"smiles": "O=C(O)C(F)(OC(F)(F)C(F)(OC(F)(F)C(F)(OC(F)(F)C(F)(F)C(F)(F)F)C(F)(F)F)C(F)(F)F)C(F)(F)F", "note": "(stereo not given)", "outcome": "inactive"}, {"smiles": "FC(F)(F)C(F)(F)CNCC(F)(F)C(F)(F)F", "outcome": "inactive"}, {"smiles": "OCC(F)(F)C(F)(F)C(F)(F)C(F)(F)C(F)(F)C(F)(F)F", "outcome": "inactive"}, {"smiles": "O=C(O)C(F)(F)C(F)(F)C(F)(F)F", "outcome": "inactive"}, {"smiles": "O=C(O)C(F)(F)C(F)(F)C(F)(F)C(F)(F)C(F)(F)C(F)(F)C(F)(F)C(F)(F)C(F)(F)C(F)(F)C(F)(F)C(F)(F)C(F)(F)F", "outcome": "inactive"}, {"smiles": "O=C(O)C(F)(F)C(F)(F)C(F)(F)C(F)(F)C(F)(F)C(F)(F)C(F)(F)C(F)(F)Cl", "AC50": "48.7 µM (active) and 55 µM (active)"}, {"smiles": "NC(=O)C(F)(F)C(F)(F)C(F)(F)C(F)(F)F", "outcome": "inactive"}, {"smiles": "O=C(Cl)C(F)(F)C(F)(F)C(F)(F)C(F)(F)C(F)(F)C(F)(F)C(F)(F)C(F)(F)F", "outcome": "inactive", "AC50": "55.2 µM (active)"}, {"smiles": "FC(F)(F)C(F)(F)C(F)(F)C(F)(F)C(F)(F)C(F)(F)C(F)(F)I", "outcome": "inactive"}, {"smiles": "FC(F)(F)C(F)(F)C(F)(F)C(F)(F)C(F)(F)C(F)(F)CCS", "outcome": "inactive"}, {"smiles": "OCCCC(F)(F)C(F)(F)C(F)(F)C(F)(F)C(F)(F)C(F)(F)C(F)(F)F", "AC50": "46.8 µM (active)", "outcome": "inactive"}, {"smiles": "FC(F)(F)C(F)(F)C(F)(F)C(F)(F)C(F)(F)CCI", "outcome": "inactive"}, {"smiles": "FC(F)(F)C(F)(F)C(F)(F)C(F)(F)C(F)(F)C(F)(F)C(F)(F)C(F)(F)F", "outcome": "inactive"}, {"smiles": "C=C(C)C(=O)OCCC(F)(F)C(F)(F)C(F)(F)C(F)(F)C(F)(C(F)(F)F)C(F)(F)F", "outcome": "inactive"}, {"smiles": "FC(F)(F)C(F)(F)C(F)(F)C(F)(F)C(F)(F)C(F)(F)C(F)(F)C(F)(F)CCS", "outcome": "inactive"}, {"smiles": "O=C(O)C(F)(F)C(F)(F)C(F)(F)C(F)(F)C(F)(F)C(F)(F)C(F)(F)C(F)(F)C(F)(F)C(F)(F)C(F)(F)C(F)(F)F", "outcome": "inactive"}, {"smiles": "N=C(N)C(F)(F)C(F)(F)C(F)(F)C(F)(F)C(F)(F)C(F)(F)C(F)(F)F", "outcome": "inactive"}, {"smiles": "O=C(O)C(F)(F)C(F)(F)F", "outcome": "inactive"}, {"smiles": "O=C(O)C(F)(OC(F)(F)C(F)(OC(F)(F)C(F)(F)C(F)(F)F)C(F)(F)F)C(F)(F)F", "note": "(stereo not given)", "outcome": "inactive"}, {"smiles": "OCC(F)(F)C(F)(F)C(F)(F)F", "outcome": "inactive"}, {"smiles": "O=C(CC(=O)C(F)(F)C(F)(F)F)C(F)(F)F", "outcome": "inactive"}, {"smiles": "C=C(C)C(=O)OCC(F)(F)C(F)(F)C(F)(F)F", "outcome": "inactive"}, {"smiles": "O=C(O)C(F)(F)C(F)(F)OC(F)(F)F", "outcome": "inactive"}, {"smiles": "O=S(=O)(OCC(F)F)C(F)(F)F", "outcome": "inactive"}, {"smiles": "CC(C)(C)C(=O)CC(=O)C(F)(F)C(F)(F)C(F)(F)F", "outcome": "inactive"}, {"smiles": "FC(F)(F)C(F)(F)C(F)(F)N(C(F)(F)C(F)(F)C(F)(F)F)C(F)(F)C(F)(F)C(F)(F)F", "outcome": "inactive"}, {"smiles": "FC1CC(F)(F)C(F)(F)C1(F)F", "note": "(stereo not given)", "outcome": "inactive"}, {"smiles": "C=CC(F)(F)C(F)(F)C(F)(F)C(F)(F)C(F)(F)C(F)(F)C(F)(F)C(F)(F)F", "outcome": "inactive"}, {"smiles": "FC(F)(F)C(F)(F)C(F)(F)C(F)(F)C(F)(F)C(F)(F)C(F)(F)Br", "outcome": "inactive"}, {"smiles": "FC(F)(Br)C(F)(F)C(F)(F)C(F)(F)C(F)(F)C(F)(F)Br", "outcome": "inactive"}, {"smiles": "OCC(F)(F)C(F)(F)C(F)(F)C(F)(F)C(F)(F)C(F)F", "outcome": "inactive"}, {"smiles": "OCCCC(F)(F)C(F)(F)C(F)(F)F", "outcome": "inactive"}]}]}
